# Sfp inh: inhibitors of Bacillus subtilis Sfp phosphopantetheinyl transferase. Q9F4F7. Biochemical Sfp PPTase activity, qHTS. Potency, µM, without a hit: largest response in the series, negative = inhibition, most hits filed as inhibitors. actives 3.5% (n = 310,000);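 also: the enzyme is Sfp with the accession as filed and its product quenches rhodamine fluorescence; potency is read from the fitted curve at half-maximal effect; 0% = enzyme reaction without inhibitor and -100% = no enzyme wells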
#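 Step 1, compound plus 15 nM Sfp-PPTase, 15 min, room temperature. Step 2, add rhodamine-CoA (5 uM) and BHQ-2-YbbR (12.5 uM). Step 3, read 525/598 nm fluorescence at 0 and 30 min.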
# G9a inh: G9a (human) methyltransferase inhibition | Q96KQ7 | AID 504332 | G9a H3K9 monomethylation, AlphaScreen, 2 h | Potency, µM (titrated, usually from 102 µM), for inactives: at the top dose activity, negative = inhibition, most hits filed as inhibitors | actives 8.8% (n = 350,000); also: potency is read from the fitted curve at half-maximal effect; nearly all actives have a fitted effect of over 75% in size
# Target sequence (Q96KQ7 913-1193 limits assumed): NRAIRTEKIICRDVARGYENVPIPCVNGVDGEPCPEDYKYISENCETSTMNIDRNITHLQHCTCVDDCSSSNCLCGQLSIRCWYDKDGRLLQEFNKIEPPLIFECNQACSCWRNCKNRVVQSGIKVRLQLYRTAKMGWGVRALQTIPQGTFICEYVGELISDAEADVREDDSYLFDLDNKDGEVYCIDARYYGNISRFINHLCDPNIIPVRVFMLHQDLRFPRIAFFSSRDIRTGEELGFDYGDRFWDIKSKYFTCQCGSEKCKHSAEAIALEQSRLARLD
#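 Step 1: enzyme (final 20 nM) with compound, 15 min RT. Step 2: substrate peptide 500 nM and SAM 20 uM, 2 h RT. Step 3: anti-H3K9me1 antibody and AlphaScreen beads, 10 min, then plate read.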
# Mm-Cpn inhibitor: inhibitors of Methanococcus maripaludis chaperonin TRiC (MmCpn); actives 0.031% (n = 330,000); purified Mm-Cpn ATPase, ADP Transcreener TR-FRET; AID 504842; Potency, µM (highest dose often 76.9 µM), without a hit: at the top dose activity, negative = inhibition, most hits filed as inhibitors; also: potency is read from the fitted curve at half-maximal effect; nearly all actives have a fitted effect of over 80% in size
#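 ATPase turnover read by TR-FRET ADP competition (Eu cryptate antibody/ADP-d2, 665/590 nm): 10uM ATP final, 25nM Mm-CPN final, 30 min 37degC after 10-min compound preincubation, pH 7.4 Tris/KCl/MgCl2/DTT buffer.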
# VDR inhibitor: inhibitors of human vitamin D receptor; P11473; VDR-SRC2-3 peptide fluorescence polarization, 2 h; Potency, µM, for the others: max response, negative = inhibition, actives largely listed as inhibitors; actives 0.93% (n = 400,000); AID 504847; also: potency is read from the fitted curve at half-maximal effect
# Target sequence (P11473 whole entry, looked up): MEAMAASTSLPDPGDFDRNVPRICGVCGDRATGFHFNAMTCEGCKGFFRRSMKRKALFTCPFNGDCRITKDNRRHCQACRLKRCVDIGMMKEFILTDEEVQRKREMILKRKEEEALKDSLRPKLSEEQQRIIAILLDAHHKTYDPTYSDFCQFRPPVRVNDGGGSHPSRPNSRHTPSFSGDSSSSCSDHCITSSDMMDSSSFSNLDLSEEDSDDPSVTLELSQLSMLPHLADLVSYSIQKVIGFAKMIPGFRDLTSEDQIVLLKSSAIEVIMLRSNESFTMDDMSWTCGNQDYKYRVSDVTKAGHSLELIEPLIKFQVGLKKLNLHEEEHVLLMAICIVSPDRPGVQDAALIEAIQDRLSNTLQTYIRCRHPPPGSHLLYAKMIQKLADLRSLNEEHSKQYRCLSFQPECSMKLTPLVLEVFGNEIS
#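 Reagent solutions, kept cold and dark, are dispensed first; compounds are then pinned in at 23 nl, plates briefly spun, and incubated 2 h at ambient temperature. Inhibition of VDR–SRC2-3 peptide binding is read by fluorescence polarization.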
# CCT chaperon mod: modulators of cytosolic chaperonin (CCT/TRiC) activity; purified chaperonin ATPase assay, HTRF ADP detection, 30 min; activity change, % (no concentration beside the values), hits read low; actives 0.3% (n = 360,000); AID 651819; in the data active = activity change below about -30%
#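 TRiC at 40 or 20 nM final (batch-dependent) in 30 mM Tris pH 7.4, 100 mM KCl, 5 mM MgCl2, 1 mM DTT, with compound at single 76 uM and 10 uM ATP, 30 min at 37 deg C. ADP detected by HTRF Transcreener, 665/615 ratio.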
# PLK1 PBD inh: PLK1 (human) polo-box domain binding inhibition. P53350. Plk1 PBD binding of FITC phosphopeptide, fluorescence polarization. Potency, µM, without a hit: max response, negative = inhibition, most hits filed as inhibitors. actives 2.8% (n = 360,000); also: potency is read from the fitted curve at half-maximal effect; series mostly up to about 57 µM; nearly all actives have a fitted effect of over 65% in size
# * = called active by the depositor; ? = inconclusive; . = not tested or not shown; [ ] = another dose, or the depositor's remark. Most compounds without a hit are left out; they make up all but 10% or so of the library. Unless noted, calls follow the shape of the dose curve; as a rule, active = well fitted curve in the direction sought with a large enough effect; inconclusive = small, poorly fitted or top-dose-only effect, or another doubt; inactive = no such curve, though single readings can be large; an effect the other way counts as inactive or inconclusive. Unless noted, % is scaled to controls: 0 for no effect and ±100 for the full control effect.
SMILES,Sfp inh,G9a inh,Mm-Cpn inhibitor,VDR inhibitor,CCT chaperon mod,PLK1 PBD inh
CCc1ccccc1NC(=O)N1CCCn2nc(C)cc21,.,4.0%[59 µM],.,11.3%,.,.
CCCCNC(=S)Nc1cccc2cnccc12,-17.3%,44.7µM*,1.0%,0.3%,-0.5,?
NC(=O)c1c(NC(=O)c2cccnc2)sc2c1CCCCC2,-12.9%,-19.4%,-2.9%,-13.7%,-0.3,-16.4%
CCOc1ccc2nc(NC(=O)Cn3cnc4c3c(=O)n(C)c(=O)n4C)sc2c1,-2.8%,79.4µM*,0.8%,13.7%,-0.5,-1.3%
Fc1ccccc1-c1n[nH]c(=S)n1/N=C/c1c[nH]c2ccccc12,-9.4%,0.708µM*,-0.7%,1.4%,0.0,?
C/C(=C\CO)CCO,3.7%,.,.,-1.9%,.,.
S=C(Nc1ccc2nc(-c3ccccn3)c(-c3ccccn3)nc2c1)N1CCCCC1,-0.4%,-3.9%,2.8%,-19.2%,-0.2,?
COc1ccc(NC(C)=O)cc1NC(=O)CN1CCN(CC(=O)Nc2ccccc2Cl)CC1,-0.4%,.,1.1%,6.1%,-3.8,-12.4%
Cc1ccc(OCCn2ccnc2)c(C)c1,8.6%,70.8µM*,2.0%,14.8%,-5.9,1.0%
COc1ccc(-c2ccc(SCC(=O)c3ccc(F)cc3)nn2)cc1OC,13.9%,35.5µM*,?,0.7%,2.7,-13.3%
COc1ccc(/C=C(\C#N)C(=O)OCC(=O)NCc2ccccc2)cc1,8.8%,-1.5%[59 µM],-0.9%,0.9%,1.0,-5.2%
O=C(CSc1nccn(-c2ccc3c(c2)OCCO3)c1=O)Nc1ccccc1,.,18.8%[0.501 µM],-11.6%,?,2.7,21.2µM*
COc1cccc(Cn2c(=O)c(C)nc3cnc(N4CCOCC4)nc32)c1,11.5%,-1.9%[12.7 µM],.,-13.1%,.,.
Cn1c(Cl)cnc1C1CC(=O)c2cc(Cl)ccc2O1 (stereo not drawn),?,?,-2.2%,79.4µM*,0.9,-3.2%
O=[N+]([O-])c1cccc(/C=N/N2CCN(Cc3ccccc3)CC2)c1,5.6%,?,1.3%,5.0%,3.3,-2.4%
CCc1cccc(NC(=O)Cn2nc3c4cc(F)ccc4n(Cc4cccc(C)c4)cc-3c2=O)c1,.,5.4%[59 µM],.,4.0%,.,.
O=C(/C=C/c1ccco1)c1ccccc1O,?,35.5µM*,-17.4%,-10.2%,-2.6,-6.4%
COc1cccc(C2C(=O)c3ccccc3C2=O)c1,13.7%,50.1µM*,-5.4%,-7.3%,-2.2,1.4%
CCCCOc1ccc(CSc2n[nH]c(C)n2)cc1,1.1%,28.2µM*,1.0%,-4.9%,-2.7,-10.6%
COC(=O)[C@H]1CC2(CC=C(C)C)C(=O)[C@@](CC=C(C)C)(C(=O)C(C(=O)c3ccccc3)=C2OC)C1(C)C (tested in a mixture with another compound),-1.2%,.,.,-2.9%,.,.
CCOc1ccc(OCC(=O)OCC(=O)N2CCN(C(=O)c3ccco3)CC2)cc1,.,31.6µM*,-4.4%,-26.3%,-0.4,-19.5%
CCc1ccc(OCC(O)CN2CCC(CN3C(=O)c4cccc5cccc(c45)C3=O)CC2)cc1 (stereo not drawn),50.1µM*,13.1%[59 µM],2.2%,12.3%,-2.0,3.0%
COCCCn1c(=N)c(C(=O)NC2CCCCC2)cc2c(=O)n3cc(C)ccc3nc21,.,5.1%[59 µM],.,2.4%,.,.
Cc1ccc2oc(=O)c(/C=C(\O)C(C)(C)C)nc2c1,56.2µM*,?,-1.6%,18.8%,1.5,4.7%
O=C(c1cccs1)N1CCCc2cc(NS(=O)(=O)c3ccc(Br)cc3)ccc21,.,-26.8%[59 µM],.,3.6%,.,.
SMILES,Sfp inh,G9a inh,Mm-Cpn inhibitor,VDR inhibitor,CCT chaperon mod,PLK1 PBD inh
COCCn1c(SCC(=O)Nc2sccc2C(N)=O)nc2cc(Cl)ccc2c1=O,-15.2%,44.7µM*,-3.3%,17.8%,-1.0,-10.6%
O=C(O)c1cnc(-c2ccccc2)nc1Sc1ccc(Cl)cc1Cl,15.0%,-5.0%,1.6%,?,-3.8,26.7µM*
CCc1cccc(NC(=O)CN2Cc3ccccc3C2=O)c1,.,13.3%[59 µM],.,8.4%,.,.
CCc1ccc(C(=O)CSc2n[nH]c(C)n2)cc1,56.2µM*,2.82µM*,0.7%,?,0.8,26.7µM*
Cc1nn(C(C)C(=O)NCc2cccc(F)c2)c(=O)c2c1sc1ccccc12 (stereo not drawn),.,?,.,-3.8%,.,.
CC(C)(C)Nc1c(-c2ccc(O)cc2)nc2ccc(Cl)cn12,63.1µM*,.,-2.8%,-15.7%,0.6,1.5%
Cc1ccc(CNC(=O)c2cc(NS(=O)(=O)c3ccc(C)cc3)ccn2)cc1,.,-4.9%[59 µM],.,6.5%,.,.
COc1ccccc1NC(=O)Cn1c(O)c(N=NC(=O)c2ccccc2O)c2ccccc21,-55.9%,44.7µM*,1.0%,-12.1%,-1.0,-18.7%
CCN(CC)CCCNC(=O)Cn1c(-c2cccs2)cc2cc(Cl)ccc21,.,-20.5%[59 µM],.,11.5%,.,.
Cc1ccc(Cl)cc1N1CCN(C(=O)c2cc(S(=O)(=O)N3CCCC3)c[nH]2)CC1,.,-21.8%[59 µM],.,-8.5%,.,.
CCOC(=O)CSc1nc(C)cc(C)c1C#N,56.2µM*,?,0.6%,-15.6%,2.7,?
Cc1ccc2[nH]c3c(=S)nc[nH]c3c2c1,3.3%,1.78µM*,?,-19.0%,-3.5,-25.5%
Cc1cc(N2C(=O)C(O)=C(C(=O)c3cccs3)C2c2ccccc2)no1 (stereo not drawn),5.6%,7.1%[59 µM],-4.4%,-0.5%,-4.2,-14.0%
CC(=O)c1ccc(NC(=O)CN2CCN(c3ccccc3)CC2)cc1,8.1%,.,-0.1%,-9.4%,-33.6*,-4.4%
COc1ccc(-c2onc(C)c2C)cc1S(=O)(=O)N1CCc2ccccc21,.,-27.0%[59 µM],.,4.5%,.,.
CC1(C)Cc2cccc(OCC(=O)N3CCN(S(=O)(=O)c4ccc(F)cc4)CC3)c2O1,3.8%,-7.1%[2.33 µM],1.5%,-8.4%,-1.4,-2.7%
CCN1CCN(C(=S)c2ccc([N+](=O)[O-])cc2)CC1,12.6µM*,10µM*,1.5%,70.8µM*,-12.9,11.9µM*
Cc1nc2nc(CNC(=O)OC(C)(C)C)nn2c(C)c1CCC(=O)NCc1ccccc1Cl,.,0.6%[59 µM],.,-3.5%,.,.
CCOC(=O)c1ccc2nc(C(F)(F)F)[nH]c(=O)c2c1,5.2%,-9.3%[59 µM],-0.2%,-3.9%,2.7,26.7µM*
COC1[C@@H](OC)C[C@H](C)[C@@H](OC)C2=CC(=O)C=C(NC(=O)/C(C)=C/C=C\[C@H](OC)[C@@H](OC(N)=O)/C(C)=C/[C@@H]1C)C2=O (stereo partly drawn),-26.8%,.,.,79.4µM*,.,.
O=C(c1cccn2c(=O)c3cc(Cl)ccc3nc12)N1CCN(c2ccccc2F)CC1,.,15.0%[59 µM],.,13.1%,.,.
CCOC(=O)c1ccc(NC(=O)Cn2c(-c3nonc3N)nc3ccccc32)cc1,-9.6%,-0.4%,-1.7%,?,0.8,21.2µM*
O=S(=O)(NCC(c1ccccc1)N1CCc2ccccc21)c1ccc(Cl)cc1 (stereo not drawn),.,?,.,-7.9%,.,.
